KinaseGlo FLuc – Kinase-Glo luciferase inhibition (counter-screen). actives 0.28% (n = 200,000). AID 1379. Q27757. Potency, µM (highest dose often 38.3 µM), for inactives: top-dose activity change, negative = inhibition, actives largely listed as inhibitors. Kinase-Glo luciferase, ATP luminescence, 8 min; active = well fitted inhibition curve with a large enough effect; inconclusive = small, poorly fitted or top-dose-only effect; also: potency is read from the fitted curve at half-maximal effect; nearly all actives have a fitted effect of over 60% in size
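Substrate mix (final 50 mM imidazole pH 7.2, 50 mM KCl, 7 mM MgCl2, 10 uM ATP, 0.01% Tween 20, 0.05% BSA) plus pin-tool compound, then Kinase-Glo detection mix; 8 min ambient, luminescence read.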
HPGD inh – blocks human HPGD enzyme activity | P15428 | purified HPGD, NADH fluorescence kinetic, PGE2 substrate | Potency, µM, for inactives: at the top dose activity change, negative = inhibition, actives largely listed as inhibitors | actives 4.3% (n = 150,000); also: potency is read from the fitted curve at half-maximal effect
Target sequence (P15428 whole entry, looked up): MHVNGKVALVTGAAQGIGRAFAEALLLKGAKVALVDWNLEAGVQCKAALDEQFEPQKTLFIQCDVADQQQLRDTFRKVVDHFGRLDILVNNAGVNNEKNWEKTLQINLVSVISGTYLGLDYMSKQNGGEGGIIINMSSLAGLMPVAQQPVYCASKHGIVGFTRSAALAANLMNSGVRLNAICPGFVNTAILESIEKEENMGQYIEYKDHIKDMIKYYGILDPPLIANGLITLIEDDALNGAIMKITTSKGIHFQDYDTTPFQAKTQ
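NADH formation kinetics: reaction with 30 uM PGE2 and 1 mM NAD+ (final), 20 nM enzyme, Tris-HCl pH 8 with Tween 20, after 15 min compound preincubation at room temperature. Fluorescence change, last versus first of five reads.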
PNC inhibitor – blocks assembly of the perinucleolar compartment | PC3M PTB-GFP, PNC prevalence imaging, 16 h; active compounds read low | actives 3.1% (n = 140,000) | activity change (PNC), negative = inhibition, % at 10 µM | AID 2417;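 active = readout at or below -70, meaning at least 70% loss of cells showing the perinucleolar compartment, a nuclear body marking cancer cells; inconclusive = readout between -30 and a set limit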;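 also: plate controls were DMSO wells for no effect and camptothecin positive control wells for full effect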
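PC3M cells stably expressing PTB-GFP, 750–1000 cells/well, treated 16 h at 37 °C with compound (23 nl of library stock), in duplicate. After paraformaldehyde fixation and Hoechst stain, imaged at 20x; PNC prevalence scored by image analysis.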
IMPase inh – membrane-permeable compound that blocks inositol monophosphatase. P97697. CHO-M1 cells, IP1 accumulation, HTRF TR-FRET ratio. inhibition (IP1 accumulation), % at 46.1 µM. 120,000 tested, under 10 active; active = well fitted curve in the direction sought with a large enough effect in the signal ratio, not every such curve was filed as active; inconclusive = small, poorly fitted or top-dose-only effect, or a change in a side signal; inactive = no such curve, though single readings can be large or run the other way; the % refers to the signal ratio;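 also: cells stimulated with carbachol in lithium chloride buffer; plate controls were DMSO basal wells for no effect and reference inhibitor wells for full effect; higher means more IMPase inhibition seen as more IP1 and lower FRET ratio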
Target sequence (P97697 whole entry, looked up): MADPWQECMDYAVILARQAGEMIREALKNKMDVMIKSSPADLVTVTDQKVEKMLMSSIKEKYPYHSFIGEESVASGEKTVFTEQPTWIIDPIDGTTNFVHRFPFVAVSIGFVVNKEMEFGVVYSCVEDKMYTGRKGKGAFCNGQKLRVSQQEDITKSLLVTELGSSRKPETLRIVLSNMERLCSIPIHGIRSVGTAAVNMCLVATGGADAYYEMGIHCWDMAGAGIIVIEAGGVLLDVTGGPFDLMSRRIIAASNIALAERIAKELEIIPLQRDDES
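Elevated IP1 in lysates lowers TR-FRET signal (665/620 ratio and 620 channel reported). Cells were CHO-M1, given carbachol (50 uM as added) plus 50mM LiCl, pH 7.4, 30 min, 37C; compounds titrated up to 46 uM; AC50 by Hill equation.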
ALDH1A1 block – inhibitors of human aldehyde dehydrogenase 1A1 | P00352 | Purified ALDH1A1, NADH fluorescence, propionaldehyde substrate | Potency, µM (doses to about 75.3 µM), without a hit: top-dose activity, negative = inhibition, most hits filed as inhibitors | actives 7.3% (n = 220,000) | AID 1030;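 also: potency is read from the fitted curve at half-maximal effect; plate controls were no enzyme wells and a reference inhibitor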
LMNA splice mod – changes lamin A minigene splicing in HeLa cells; HeLa LMNA splicing GFP/RFP minigene ratio, 48 h; Potency, µM (titrated, usually from 46.1 µM), for inactives: at the highest dose ratio change, negative = inhibition, hits mostly inhibitors; actives 0.01% (n = 200,000); AID 1487; active = well fitted inhibition curve with a large enough effect in the signal ratio, with a control signal flat, not every such curve was filed as active; inconclusive = small, poorly fitted or top-dose-only effect, or effect the other way, or a change in a side signal; the % refers to the signal ratio; also: potency is read from the fitted curve at half-maximal effect
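S3 HeLa cells stably expressing lamin A-EGFP splicing minigene plus DsRed2, 600 cells/well, 48 h compound exposure at 37C. Laser-scanning cytometry; analysed as GFP (500-530 nm)/RFP (575-640 nm) total intensity ratio; 0.5% DMSO vehicle.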
Numbers without * were called inactive; [ ] = another dose, or the depositor's remark. Only some compounds are listed: those with a hit (about 10% of all), similar ones and a draw of the others. Unless noted, calls follow the shape of the dose curve; as a rule, active = well fitted inhibition curve with a large enough effect (not every such curve was filed as active); inconclusive = small, poorly fitted or top-dose-only effect, or another doubt; inactive = no such curve, though single readings can be large or run the other way. Unless noted, % is scaled to controls: 0 for no effect and ±100 for the full control effect.

O=C(NCc1ccco1)c1ccc(N2CCCCC2)c([N+](=O)[O-])c1 was read as KinaseGlo FLuc -4%, HPGD inh 32µM*, PNC inhibitor inconclusive, ALDH1A1 block inconclusive and LMNA splice mod inconclusive.
CCn1cc(C(=O)OCC(=O)c2cc(C)n(-c3ccccc3)c2C)c(=O)c2ccc(C)nc21 was read as KinaseGlo FLuc -2%, HPGD inh -12%, PNC inhibitor 52, ALDH1A1 block -1% and LMNA splice mod -2%.
Screening CN(c1ccc(C(=O)NCCSCc2ccco2)cc1)S(C)(=O)=O returned KinaseGlo FLuc -6%, HPGD inh inconclusive, PNC inhibitor inconclusive, IMPase inh 1, ALDH1A1 block 2.5µM* and LMNA splice mod -1%.
CCNc1ncc2nc(-c3ccc(F)cc3)c(=O)n(CCC#N)c2n1 was read as KinaseGlo FLuc -4%, HPGD inh inconclusive and ALDH1A1 block inconclusive.
`O=C(N/N=C/C1C(c2ccccc2)C1(Cl)Cl)c1cccc(Br)c1` (centres undefined) gave KinaseGlo FLuc 2%, HPGD inh -11%, PNC inhibitor -4, IMPase inh 3, ALDH1A1 block 11µM* and LMNA splice mod -10%.
Screening COCCCN=C1NN=C(c2cc(C)n(-c3ccccc3)c2C)CS1 returned KinaseGlo FLuc 2%, HPGD inh -16%, PNC inhibitor inconclusive, ALDH1A1 block 8.9µM* and LMNA splice mod inconclusive.
Screening C=CCSc1nc2c(N)ncnc2n1[C@@H]1O[C@H](CO)[C@@H](O)[C@@H]1O returned KinaseGlo FLuc -2%[7.66 µM], HPGD inh -2% and ALDH1A1 block 7%[13.5 µM].
Screening CCOC(=O)C1=C(C)NC(=S)NC1C (centres undefined) returned KinaseGlo FLuc 0%, ALDH1A1 block 0% and LMNA splice mod inconclusive.
For CCS(=O)(=O)N1CC(=O)N(c2cc(C)cc(C)c2)C(C)(C(=O)NC2CCCCC2)C1 (centres undefined) the results were LMNA splice mod -9%[46 µM].
`CNC(=O)COc1ccc(Nc2nnc(-c3ccc(C)c(S(=O)(=O)NC(C)(C)C)c3)c3ccccc23)cc1` gave IMPase inh 8.
For COC(=O)[C@@H](NC(=O)O[C@@H]1C(=O)c2ccc(OC)cc2O[C@H]1c1ccc2c(c1)OCO2)C(C)C the results were KinaseGlo FLuc 2%, HPGD inh -9% and ALDH1A1 block 6%.
Screening [O-][n+]1onc2c1CCC(=N/O)/C2=N\Nc1ccccc1 returned ALDH1A1 block 3.5µM*.
For S=c1[nH]nc(CCc2ccc(Cl)cc2)o1 the results were KinaseGlo FLuc 0%, HPGD inh -14%, PNC inhibitor 58, ALDH1A1 block inconclusive and LMNA splice mod 11%.
CN(C)c1nc(N)nc(CSc2ncc(Cl)cc2Cl)n1 was read as KinaseGlo FLuc -3%, HPGD inh 8.9µM*, PNC inhibitor inconclusive, IMPase inh -10, ALDH1A1 block -9% and LMNA splice mod 7%.
For CCN1CCN(C(c2ccccc2Cl)c2c(O)cc(C)n(CCOC)c2=O)CC1 (centres undefined) the results were LMNA splice mod -10%[46 µM].
For O=C1C(=O)N(CNc2cccnc2)c2ccccc21 the results were KinaseGlo FLuc -1%, HPGD inh 16µM*, PNC inhibitor inconclusive, IMPase inh -2, ALDH1A1 block -1% and LMNA splice mod -3%.
Screening N#Cc1ccc(C23CC4(C2)[C@H](CN(Cc2cccnc2)[C@@H]4c2ccccc2)C3c2ccc(C(F)(F)F)cc2)cc1 (some centres undefined) returned KinaseGlo FLuc 0%, HPGD inh -7% and ALDH1A1 block 1%.
Screening O=[N+]([O-])/C=C/c1cn(Cc2ccc(F)cc2)c2ccccc12 returned KinaseGlo FLuc 1%, HPGD inh -21%, PNC inhibitor 59, IMPase inh 4, ALDH1A1 block inconclusive and LMNA splice mod inconclusive.
Screening O=C1CC(N2CCOCC2)C(=O)N1c1cc(Cl)cc(Cl)c1 (centres undefined) returned KinaseGlo FLuc -10%, HPGD inh -26%, PNC inhibitor inconclusive, IMPase inh -4, ALDH1A1 block 3.2µM* and LMNA splice mod 6%.
For O=C(Nc1cc(S(=O)(=O)Nc2ccc(Cl)cc2)ccc1O)c1ccc(S(=O)(=O)N2CCCCCC2)cc1 the results were KinaseGlo FLuc -2% and ALDH1A1 block 3.2µM*.
For COCOc1c2c(c(OCOC)c3c(OCOC)cccc13)/C(=N/NS(C)(=O)=O)C1=C2CCCC1 the results were KinaseGlo FLuc -1%, HPGD inh inconclusive and ALDH1A1 block -14%.
`Cc1cc(C(=O)NC2CCCCC2)c(C)n1-c1ccc(F)cc1` gave KinaseGlo FLuc 0%, HPGD inh 4.5µM*, PNC inhibitor inconclusive, IMPase inh 5, ALDH1A1 block 14µM* and LMNA splice mod -1%.
O=c1cc(CSc2ccc(Cl)cc2)nc(N2CCCCC2)[nH]1 was read as PNC inhibitor 14, IMPase inh 12, ALDH1A1 block 1% and LMNA splice mod inconclusive.
For CCOc1ccc(CC(=O)NC2CC(=O)N(c3cccc(F)c3)C2)cc1 (centres undefined) the results were LMNA splice mod 16%[46 µM].
For CCCCNC(=O)c1onc(CSc2ccc(F)cc2)c1C(=O)O the results were KinaseGlo FLuc 3%, HPGD inh -16%, PNC inhibitor 69, IMPase inh 0, ALDH1A1 block 6% and LMNA splice mod -2%[0.0737 µM].
For COc1nc(OC)nc(N2CCC(C(=O)NCc3cccs3)CC2)n1 the results were KinaseGlo FLuc 2%, HPGD inh -18%, PNC inhibitor 21, IMPase inh -6, ALDH1A1 block -1% and LMNA splice mod 4%.
Screening Cc1csc(NC(=O)c2cc([N+](=O)[O-])cc([N+](=O)[O-])c2)n1 returned KinaseGlo FLuc -6%, HPGD inh inconclusive, PNC inhibitor -114*, ALDH1A1 block 5% and LMNA splice mod 0%.
For CC(C)C(=O)c1cc2c(cc1NC(=O)Nc1cccc3ccccc13)OCCO2 the results were KinaseGlo FLuc 0%, HPGD inh inconclusive, PNC inhibitor 20, IMPase inh 17, ALDH1A1 block inconclusive and LMNA splice mod -2%.
